The source of these data is PubChem BioAssay (NCI).

The panel holds about 83,000 compounds, 20% with a hit somewhere; the sample as a whole holds those more often.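 Method: cells in 96-well plates; compound added at one concentration; 48 h incubation; percent growth measured; values under 10 scored active.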 Values without a mark were called inactive. Calls of active or inactive are those of the source.

The test system of the experiment is MDA-MB-468 breast. Briefly: NCI-60 one-dose screen, 48 h (100 = growth as untreated, 0 = no growth, -100 = all killed). The settings on record: 10 µM unless noted.
For the compound `COc1cccc(/C=C2\Oc3cc(OCCCN4CCCC4)ccc3C2=O)c1`, the growth was 69.4%.
`Nc1nn(C(=O)Nc2ccc(Cc3ccccc3)cc2)c2ccc(Cl)cc12`: the growth is 72.3%.
Consider `C[C@@H]1CC[C@@H]2[C@@H]1[C@H](OC(=O)/C=C/c1ccccc1)[C@]1(C3CCCCC3)C[C@@H](OC(=O)CO)[C@@]2(C)O1`, for which the growth was 74.1%.
With `CCOC(=O)N/N=C/c1ccc(OC)c(OC)c1`, the growth was 97.6%.
For `CC1CC2Oc3ccc(Cl)cc3C(=O)N2O1` (stereo not given), the growth was 94.5%.
In the case of `O=NN(Cc1cccnc1)C(=O)NC1CCCCC1` it was 104%; in that of `CCOC(=O)c1c(NC(=O)c2cccc(C(F)(F)F)c2)sc2c(CN3CCN(C)CC3)c(O)ccc12`, -2.41% (active).
In the case of `CCN(Cc1ccccc1)c1ccc(SC#N)cc1` it was 72.3%; in that of `COc1ccc(CNc2c3ccccc3nc3ccccc23)cc1`, 27.1%; in that of `COc1ccc(C(=O)Nc2cccc(C3CCc4c(cc(OC)c(OC)c4OC)O3)c2)cc1` (stereo not given), 12.4%.
In the case of `CCCOCc1cn[nH]n1` it was 105%; in that of `CC(=O)C[n+]1ccccc1Sc1ccc(Cl)cc1`, 97.3%; in that of `O=C(O)COc1ccc2c(=O)c3sc4c(=O)c5ccccc5c(=O)c4c3c(=O)c2c1`, 26.4%.
In the case of `CC[C@@H](C)/C=C(C)/C=C/C(O)=C1\C(=O)N[C@@H](Cc2ccc(OC(=O)[C@@](OC)(c3ccccc3)C(F)(F)F)cc2)C1=O`, the growth is 110%.
In the case of `N#Cc1c2c(nn(-c3ccccc3)c1=O)C(O)=C([N+](=O)[O-])C(c1ccccc1)C2` (stereo not given) it was 64.1%.
